Shown are actives, neighbours in structure and some others; about 4.1% of the full set was active somewhere.
rCAG binder = binds r(CAG) RNA repeats; r(CAG) RNA repeat, TO-PRO-1 dye displacement fluorescence; 1.3% of 370,000 active; inhibition, % at 3 µM;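 active = inhibition above the plate cutoff, the mean of all test compounds on that plate plus 3 SD, cut at about 35% in these data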;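 note: 0% = DMSO alone and 100% = 100 µM mitoxantrone as full dye displacement; higher means more dye released from RNA so lower well fluorescence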
MBD2 inh = blocks human MBD2 binding to methylated DNA; Q9UBB5; TR-FRET, MBD2 binding to methylated oligonucleotide; inhibition, % at 4.4 µM; 0.31% of 370,000 active; in the data active = inhibition above about 13%
UHRF1 binding = blocks human UHRF1 binding to methylated DNA. AID 687016. UHRF1 binding to methylated oligo, TR-FRET. 0.75% of 370,000 active. inhibition, % at 4.4 µM. Q96T88; in the data active = inhibition above about 21%;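 note: UHRF1 SRA domain binding a hemimethylated CpG hairpin DNA probe; 0% = median of test compound wells and 100% = reference inhibitor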
ABHD5-PLIN5 inh = blocks binding of human ABHD5 to perilipin-5. Q00G26+Q8WTS1. Split G. princeps luciferase complementation, luminescence, 4 h. AID 602281. 0.78% of 360,000 active. inhibition, % at 4 µM;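 active = inhibition above the mean inhibition across every tested compound plus 3 SD, cut at about 22% in these data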;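 note: 0% = DMSO only wells and the 100% control is not disclosed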
PRMT1 inh = inhibitors of human PRMT1; recombinant PRMT1, activity-based probe fluorescence polarization; inhibition, % at 2.79 µM; 1.3% of 370,000 active;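 active = inhibition above about 21% made by adding two undisclosed values, limit read from the data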
LEDGF integ inh = blocks HIV-1 LEDGF/p75-dependent DNA integration. TR-FRET IN-LEDGF/p75 DNA integration, Eu/Cy5. inhibition, % at 3.7 µM. 0.64% of 370,000 active;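 active = inhibition above the screen-wide mean plus 3 SD, cut at about 13% in these data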;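 note: signal is the Cy5 over europium emission ratio at 671 and 618 nm; 0% = plate median of compound wells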
PRMT1 confirm = confirmation of human PRMT1 inhibitors. shares compounds with PRMT1 inh. recombinant His-PRMT1, activity-based probe fluorescence polarization. inhibition, % at 2.79 µM. 42% of 3,300 active;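 active = mean inhibition across replicates above the hit cutoff derived for the earlier primary screen, cut at about 22% in these data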
* hit, by the source's call; . = no result given.

SMILES	rCAG binder	MBD2 inh	UHRF1 binding	ABHD5-PLIN5 inh	PRMT1 inh	LEDGF integ inh	PRMT1 confirm
O=C(NC1CCCCN(Cc2cccc(F)c2)C1=O)c1cccc(C(F)(F)F)c1 (centres undefined)	-1	5	2	.	-4	3	.
CCC(C#Cc1ccccc1)N(C)C(N)=NC(=O)/C=C/c1ccccc1 (centres undefined)	.	1	-1	.	-7	7	.
CC(C)(C)OC(=O)NCC12C=CC(O1)C1C(=O)N(Cc3ccccc3)C(=O)C12 (centres undefined)	-7	1	1	5	47*	-3	9
O=C(O)CNC(=O)CC1S/C(=N/N=C2\CSC(=O)N2)NC1=O (centres undefined)	0	-2	-3	-21	38*	1	22*
CCN(CC)c1ccc(NC(=O)c2ccccc2)cc1S(=O)(=O)Nc1ccccc1OC	16	-9	-4	-7	27*	5	10
CC(=O)C(=Nc1cccc(Cl)c1)NNc1ccccc1C	-1	1	4	-13	83*	1	3
Cc1ccc(CNC(=O)COC(=O)c2cccc(S(=O)(=O)N3CCCCC3)c2)cc1	0	-1	-2	2	86*	-3	0
COc1ccccc1Cc1c(-c2ccco2)nc2ccc(Br)cn12	26	0	1	42*	31*	3	26*
COC(=O)C1=C(C)N(Cc2ccc(Br)cc2)C(=S)NC1c1cccc(F)c1 (centres undefined)	3	1	2	.	1	-3	.
CCOC(=O)c1c(NCC2CCCO2)c2ccccc2[nH]c1=O (centres undefined)	0	-1	1	-2	-2	1	.
Nc1[nH]c(C(=O)c2ccccc2)c(-c2ccccc2)c1C(=O)NCCc1c[nH]c2ccccc12	11	-4	1	.	1	-1	.
C#CCNC(=O)C[C@@H]1C(=O)N(Cc2ccc(OC)cc2)/C2=C/CCCCC[C@@]21C(=O)OCC	2	4	2	.	-3	-2	.
CC1=C(O)C(=O)C(C2=C(O)C(=O)C(C)=C(O)C2=O)=C(O)C1=O	-2	0	18	10	29*	1	34*
CCc1nnc(NS(=O)(=O)c2ccc(NC(=S)Nc3ccc(F)cc3)cc2)s1	14	3	-1	-2	0	-1	.
COC(=O)[C@]12C[C@H](CC(=O)N3CCN(C(=O)C4CC4)CC3)C(=O)N(Cc3ccc4c(c3)OCO4)C1=C[C@H](C(C)C)O[C@@H]2C1CC1	0	-3	0	.	-2	1	.
CC(C)(CCC(=S)N1CCOCC1)C1CCCCC1	-5	-3	0	2	37*	2	6
CCc1ccc(OCC(=O)c2c(O)c3ccccc3oc2=O)cc1	13	2	18	3	10	1	.
COc1cccc(N(C(=O)c2cnccn2)C(C(=O)NC2CCCCC2)c2ccc(Cl)cc2)c1 (centres undefined)	-8	4	2	-1	1	0	.
O=CN(/C=C1\Sc2ccccc2C1=O)Cc1ccccc1	5	-2	-4	-7	56*	-3	9
CN1C(=O)CS(=O)c2ccc(C(=O)NC3CC3)cc21 (centres undefined)	1	4	-1	-5	37*	-1	4
Cc1noc(C)c1C(=O)N1CCC(n2nnc3ncccc32)CC1	0	-5	2	.	-3	-1	.
CC(C)CN1C(=O)N2CCc3ccccc3C2CS1(=O)=O (centres undefined)	3	1	3	.	7	0	.
CCOc1ccc2cc(C3CC(c4ccco4)=NN3S(=O)(=O)c3ccccc3)c(Cl)nc2c1 (centres undefined)	14	-1	-3	1	3	0	.
CCCC(=O)OC12CCCN(C1)/C(=C/c1ccc(C#N)cc1)C2 (centres undefined)	4	-2	-1	.	-1	-5	.
COC(=O)[C@@]1(Sc2ccc(C)cc2)CC(=O)N(C(=O)c2ccccc2)[C@@H]1c1ccccc1	5	2	2	3	68*	-5	77*
CC(=O)Nc1ccc(SCC(=O)c2cc(C)ccc2C)cc1	0	1	0	-1	29*	3	25*
Cc1ccc(-c2nc3ccc(Br)cn3c2Cc2ccccc2)cc1	35	4	19	-18	2	-1	.
COc1cccc(CNC(=O)Cn2c(-c3ccccc3)cc(C(C)=O)c2C)c1	8	1	0	.	-2	-3	.
O=S1(=O)c2ccc(N3CCSCC3)cc2Oc2ccccc2CN1Cc1cn(Cc2ccc(C(F)(F)F)cc2)nn1	12	3	4	.	0	4	.
